This is an account of results in ChEMBL document CHEMBL4513216, “Probing the Open Global Health Chemical Diversity Library for Multistage-Active Starting Points for Next-Generation Antimalarials” (ACS Infect Dis, 2020).

Among all 68,000 compounds or so, about 2,700 (4%) showed an effect of 50% or more. The list comes from a sample in which strong results are over-represented; it also holds similar structures and randomly drawn compounds.

The experiment has as its system Plasmodium berghei. The experiment in a line: Screen against P. berghei liver stage (PbLuc), transformed with Luciferase, at 2uM. In kind it is functional, HepG2. Conditions: tested at 2 uM.
For `CCn1cc(CN2C[C@@H]3CC[C@H]2CN(C(=O)c2ccncc2)C3)cn1`, the INHIBITION is reported as -23.16%.

As for `COc1ccc2nnc(CCC(=O)Nc3nc4c(s3)CCCCC4)n2n1`, the INHIBITION stood at 48.59%.

As for `Cc1cc(NC(=O)N(CCC#N)CCCN(C)C)ccc1F`, the INHIBITION is reported as -11.32%. As for `Cn1ccnc1CN1CCC2(CC1)CCN(Cc1ccoc1)C2`, the INHIBITION is reported as -78.53%. `Cc1noc(C)c1CN1CC2(CCCCN2C)CC1=O` (stereo not given): the INHIBITION is on record as 21.57%. The same measure for `CC[C@@H](CO)NC(=O)c1coc(COc2ccc(OC)cc2)n1`: 53.26%; for `CC1COCCN1Cc1nc(-c2ccc(F)cc2)no1` (stereo not given): -24.5%.

For `CC(C)C(=O)N1CCC2(CCCN(CCOc3ccccc3)C2)C1` (stereo not given), the INHIBITION is on record as 21.89%. Next, `CCc1ccc(S(=O)(=O)N2CCCC3(CCCN3S(C)(=O)=O)C2)cc1` (stereo not given): 28.41%; `O=C1NC2(CCN(Cc3ccc(F)cc3)CC2)CC1c1ccncc1` (stereo not given): -26.22%.

For the compound `CN(Cc1ccncc1)C1CC2(CCN(c3ncccn3)CC2)C1`, the INHIBITION is given as 36.48%. Take `CN(C)Cc1nnc(C2CCCN(c3ncccc3F)C2)n1C` (stereo not given): the INHIBITION worked out at 6.39%.

Regarding `CCC1=NN2C(=N)C(=Cc3cccn3-c3ccc(Cl)cc3)C(=O)N=C2S1`, the INHIBITION is -3.11%. Next, `CCOc1ccc(C(F)(F)F)cc1NC(=O)N1CCC(C(N)=O)CC1`: -3.17%; `CC(=O)N1CC[C@H](c2nnc(Cc3c[nH]c4ccccc34)o2)C1`: 26.01%; `Cc1cccc(-c2ccc(C(=O)NCC3CCCO3)c(=O)[nH]2)c1` (stereo not given): 57.77%.

`COC(=O)c1ccc(C(=O)NS(=O)(=O)c2cncc(Br)c2)cc1`: the INHIBITION is -8.83%. Next, `CC(CN1CCOCC1)N(Cc1ccccc1)Cc1ccncc1` (stereo not given): 8.73%; `FC1(F)CCN(Cc2cccnc2)CC12CCN(c1ccccc1)C2` (stereo not given): 31.41%; `Cc1cnn(C2CCCN(C(=O)c3ccc(NC4CC4)nc3)C2)c1` (stereo not given): 72.31%. On to `c1cc(OCc2ccc3c(c2)OCO3)ccc1CNC1CC1`, for which the INHIBITION came to 1.13%. The same measure for `CCOc1ccc(C(F)(F)F)cc1NC(=O)NCc1noc(C)n1`: -40.82%; for `CC(=O)N1CCCN(C(C(=O)O)c2cccc(C)c2C)CC1` (stereo not given): -17.37%; for `CNc1nc(C)cc(NC2CCCN(C3Cc4ccccc4C3)C2)n1` (stereo not given): 58.03%.

For the compound `Cc1cc(C(=O)Nc2cc(C3CC3)n[nH]2)c2c(C)nn(C)c2n1`, the INHIBITION is 40.99%. Take `N#Cc1ccc(C(=O)N2CCC3(CC2)C(=O)Nc2ccccc23)cn1`: the INHIBITION is 24.88%. Take `O=C(N1CCOCC1)N1CCc2[nH]nc(COc3cccc(Cl)c3)c2C1`: the INHIBITION came to 5.04%. Next, `Cc1nc(C)n(CC2CCCCN2CC(=O)Nc2ccncc2)n1` (stereo not given): 51.21%; `CC(CC(=O)NS(=O)(=O)c1ccc2c(c1)OCCO2)c1ccc(F)cc1` (stereo not given): 61.3%.

Consider `CCN(C)C(=O)c1cccc(S(=O)(=O)NCCc2csc(N)n2)c1`, for which the INHIBITION turned out to be 67.22%.

As for `Cc1cc(C(=O)N2CCc3nc(N4CCCC4)nc(C)c3CC2)c(C)o1`, the INHIBITION is listed as 22.96%. Take `CCOc1ccc(CC(=O)Nc2cnccc2SCCCO)cc1`: the INHIBITION came to -15.31%. The same measure for `O=C(c1ccnnc1)N1C[C@@H](OCC2CCOCC2)[C@H]2OCCC[C@H]21`: 3.35%. The same measure for `CCc1c(C(=O)N2CCOC(C)(C)C2)cnn1-c1ccccn1`: 61.63%; for `CCOC(=O)[C@]12CCCN(Cc3nccs3)C[C@H]1CN(C(C)C)C2`: 34.47%. Consider `CNc1nc(CNC(=O)Nc2cccc(Cl)c2Cl)cs1`, for which the INHIBITION came to 61.09%. On to `CNc1cccc(C2CCN(C(C)=O)CC2)n1`, for which the INHIBITION is 28.4%. `CCCN1CCN(Cc2cccc(OCC(N)=O)c2)[C@H]2CS(=O)(=O)C[C@H]21`: the INHIBITION amounted to 64.52%.

With `CCOC(=O)CC(c1ccc(OC)cc1)c1c(O)n[nH]c1C` (stereo not given), the INHIBITION was -43.9%.

Regarding `O=C(Nc1cccc(CNCc2csc(Br)c2)c1)C1CC1`, the INHIBITION is -0.64%. Turning to `COC(=O)[C@@H]1Cc2ncn(C)c2CN1S(=O)(=O)Cc1ccccc1`, the INHIBITION came to 26.55%. Regarding `CC(C)n1cc(N2CC(C(=O)N3CCCC3)CC2=O)cn1` (stereo not given), the INHIBITION was -69.99%. The same measure for `Cn1ccc(NC(=O)CN2C[C@@H]3CC[C@H]2CN(Cc2ccccn2)C3)n1`: 52.98%; for `CN(C(=O)Nc1nncs1)C1CCN(c2ccccc2Cl)C1=O` (stereo not given): 2.06%. The same measure for `CC(C)CN(CC(O)c1ccc(F)cc1)C(=O)c1cnsn1` (stereo not given): -36.72%; for `O=S(=O)(NCCn1ccc(-c2cccs2)n1)C1CC1`: -49.59%. Next, `Cc1noc(C)c1CN1CCC(c2nc3cc(Cl)ccc3o2)CC1`: 32.43%; `Cc1cc(C)n(C2CCCN(C(=O)CCCNc3ncccn3)C2)n1` (stereo not given): 26.71%.

Consider `c1cc(CN2CCC3(CC2)COC(COCC2CC2)C3)ccn1` (stereo not given), for which the INHIBITION was 55.57%.

As for `CCC1CN(C(=O)c2cccc(O)c2)CCC(=O)N1Cc1ccccc1` (stereo not given), the INHIBITION came out at -0.23%.

For the compound `CN(Cc1ccno1)C(=O)c1cccc(CC2CCNCC2)c1`, the INHIBITION is on record as 38.67%. Next, `CNC(=O)C1(C)CN(S(=O)(=O)c2cccc(OC)c2)CCO1` (stereo not given): -4.78%; `COC(=O)[C@H](CCSC)NC(=O)Cc1c(C)nn(-c2ccccc2)c1C`: 4.89%. Consider `CC(=O)NCCNC(=O)Nc1ccc(Br)cc1C(C)C`, for which the INHIBITION was determined as -34.04%.

With `O=C(NCCc1ccsc1)c1ccoc1`, the INHIBITION was 52.08%.

With `Cn1ccc2c(ccn2CC(=O)Nc2ccc(Br)cc2)c1=O`, the INHIBITION was determined as 0.5%. The same measure for `COCCN1CCC(NCc2c(F)cccc2F)C1` (stereo not given): 28.54%. The same measure for `COCCCNC(=O)NCc1nc(C)c(C)o1`: -62.18%; for `CC1(C)CN(Cc2csc(CS(C)(=O)=O)n2)Cc2ccccc21`: 52.98%; for `Cn1ccnc1C(=O)N1CCOC(Cc2ccc(Cl)cc2)C1` (stereo not given): 43.23%. For `COc1ccc(C)cc1CC(=O)NS(=O)(=O)c1ccc(C(N)=O)cc1`, the INHIBITION was determined as 43.75%. For the compound `CC(C)n1cnnc1CN(C)Cc1ccoc1`, the INHIBITION is listed as 33.78%. The same measure for `Cc1ccc(OCC2CCCN(CC3CCOCC3)C2)cc1` (stereo not given): 60.13%; for `CCCc1nc(CN(CC)Cc2ccc(S(C)(=O)=O)cc2)no1`: -5.31%; for `CC1CCN(CCNCc2cc(-c3ccccc3)cn3nnnc23)CC1`: 26.56%. The same measure for `CCn1nc(C)c(CNC(=O)c2nnc3ccc(OC)cc3n2)c1C`: 33.58%; for `CC(=O)N1CCCn2nc(CNS(=O)(=O)N3CCC(C)CC3)cc2C1`: 47.62%. In the case of `COc1ccc(F)cc1CN(CC(N)=O)C(C)C`, the INHIBITION is given as -21.69%. As for `COc1ccccc1CC(=O)N1CCN(Cc2ccco2)C[C@@H]1C`, the INHIBITION is 4.19%. The same measure for `CS(=O)(=O)CCS(=O)(=O)Cc1cc(Cl)c2c(c1)OCCCO2`: 72.05%. On to `Cc1ccc(-c2noc(CN3CCc4cncnc4C3)n2)cc1`, for which the INHIBITION worked out at -49.27%.

As for `CCc1nc(CN2CCCN(C(=O)c3cc(C)on3)CC2)cs1`, the INHIBITION was -24.11%.

In the case of `CC(=O)c1cccc(NS(=O)(=O)c2cc(C)c(C(=O)O)s2)c1`, the INHIBITION is recorded as -18.41%. Next, `COc1ccc(Cl)cc1NCC(=O)NCCNc1ncccn1`: -5.6%; `NCCn1cc(C(=O)NCc2ccccc2Cn2cccn2)nn1`: 62.3%. The same measure for `CSc1c(CC(=O)O)n(C)c2ccccc12`: -18.52%; for `CC1(CO)COC(Cc2ccc(Cl)cc2)=N1` (stereo not given): -6.98%.

Take `O=C(O)c1csc(S(=O)(=O)N2CCCc3cccc(OC(F)F)c32)c1`: the INHIBITION is on record as -58.31%. Next, `O=S1(=O)CCCN1Cc1coc(-c2cccs2)n1`: 21.33%; `Cc1ccc(C(C)NC(=O)Nc2ccccc2CN2CCOCC2)o1` (stereo not given): -10.54%; `CCN(C)c1ncnc2c1CCN(Cc1ccc(OC)cc1)CC2`: 7.86%. The same measure for `O=C(C1CCOC1)N1CCN(Cc2ccncc2)c2ncccc2C1` (stereo not given): 31.08%. The same measure for `O=C(c1c[nH]cn1)N1CCCn2c(nnc2Cn2cccc2)C1`: 26.44%.

As to `Cc1cc(C)c2[nH]c(C(=O)NCCN3CCNC3=O)c(C)c2c1`, the INHIBITION is listed as 8.76%.

For `CCS(=O)(=O)N1CCC2(CN(c3cc(OC)ncn3)C2)C1`, the INHIBITION came out at 35.37%. For `Cc1ccc(OCCNC(=O)C(C)n2cncn2)cc1` (stereo not given), the INHIBITION is 42.11%.

In the case of `Cc1cc(CNC2CCCN(Cc3noc(C4CC4)n3)C2)on1` (stereo not given), the INHIBITION was 7.01%. Next, `O=C(Cc1ccsc1)N1CCC2(CCCN(CC3CCOCC3)C2)C1` (stereo not given): 32.04%; `CCn1cnnc1CNC(=O)N1CCC(CN2CCCCCC2)CC1`: 27.47%; `Cc1ccoc1C1=NNC(=CN2CCn3c(C)nnc3C2)O1`: -9.22%. For `COC1CCN(c2ccc(NC(=O)C3CC3)cc2C(F)(F)F)CC1`, the INHIBITION was -1.71%. Next, `Cc1c(C(=O)N[C@@H]2CC[C@@H](N3CCCC3)[C@@H]2O)[nH]c2ccc(F)cc12`: 30.96%. The same measure for `O=S(=O)(NC1=NCN(CCc2cccs2)CN1)c1ccccc1`: 18.22%; for `CC(=O)c1c(F)cccc1NCC(O)c1ccc(F)c(F)c1` (stereo not given): 4.26%. Next, `COc1cccc(-c2noc(C3CCN(Cc4ccc(C)cc4)C3)n2)c1` (stereo not given): 58.96%; `O=C(CC(F)(F)F)NCC(O)c1ccc2ccccc2c1` (stereo not given): 23.81%; `Cc1nnc(-c2cccc(C#N)c2)n1C1CCCN(C(C)C)C1=O` (stereo not given): -12.01%.

Regarding `Cc1ccc(C(=O)N2CCC(Oc3ccc(F)cc3F)CC2)c(=O)[nH]1`, the INHIBITION came to 60.31%.

`CCOc1ccc(C(=O)Nc2c(C)nc3ccc(Cl)cn3c2=O)cc1`: the INHIBITION is recorded as 27%. Next, `CCc1nc(CN2CCOC(Cn3cncn3)C2)no1` (stereo not given): 55.7%. Next, `Cc1ccc(Nc2nccc(C3CCCN(CC(=O)N(C)C)C3)n2)nc1` (stereo not given): -28.81%. On to `COC(=O)c1ccc(C(=O)NCc2ccc(Br)cc2)cn1`, for which the INHIBITION is 38.67%. Turning to `CS(=O)(=O)CCc1ncnn1-c1ccc(F)c(Cl)c1`, the INHIBITION stood at 19.38%. Next, `Cc1cnn(CC2CCCCN2Cc2ncc(C(C)(C)C)o2)c1` (stereo not given): 30.91%.

For `Cc1nc(CNCC2CCCN2c2cccnn2)no1` (stereo not given), the INHIBITION is listed as -12.31%.
